Among the data in PubChem BioAssay (NCI) are growth values, retold here.

Compounds without any hit were thinned out: in the full panel of roughly 83,000, 20% have a hit.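 Testing used 96-well plates and a 48-hour single-concentration exposure. Example: -40 means 40% of the starting cells died.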 Values without a mark were called inactive. Active and inactive are the calls of the source. Rule for the calls: active = growth percent below 10; inactive = the rest.

Among the test systems are SK-MEL-2 melanoma; EKVX NSCLC; SN12C renal; UO-31 renal; TK-10 renal; ACHN renal; CAKI-1 renal; A498 renal; CCRF-CEM leukemia; MOLT-4 leukemia; RPMI-8226 leukemia; OVCAR-8 ovarian; OVCAR-5 ovarian; OVCAR-4 ovarian; SK-OV-3 ovarian; IGROV1 ovarian; OVCAR-3 ovarian; HS 578T breast; NCI/ADR-RES ovarian.
What all share (assay): NCI-60 one-dose screen, 48 h (100 = growth as untreated, 0 = no growth, -100 = all killed)
Details in all cases: 10 µM unless noted

On to `CN1CCN(c2ccc(-c3ccc4ncc(C#N)c(Nc5ccc(F)c(Cl)c5)c4c3)cn2)CC1`, for which the growth was 49.7% in the assay with SK-MEL-2 melanoma; 48.4% in the assay on EKVX NSCLC; 62.5% with SN12C renal; 28.7% in the assay on UO-31 renal; 34.1% in the assay with TK-10 renal; 17.4% in the assay on ACHN renal. Further, the growth in the assay on CAKI-1 renal is 27.2%; in the assay with A498 renal, -7.02% (active); in the assay with CCRF-CEM leukemia, 37.8%; in the assay on MOLT-4 leukemia, 38.2%; with RPMI-8226 leukemia, 14.9%; in the assay on OVCAR-8 ovarian it was 59.8%. The growth is 60.8% in the assay on OVCAR-5 ovarian; 52.2% in the assay with OVCAR-4 ovarian; 25.8% with SK-OV-3 ovarian; 8.52% (active) in the assay with IGROV1 ovarian; 58.6% in the assay on OVCAR-3 ovarian; 52.2% with HS 578T breast. Also, in the assay with NCI/ADR-RES ovarian, the growth is 67.8%.
For the molecule `CN(C)CC#Cc1ccc2ncc(C#N)c(Nc3ccc(F)c(Cl)c3)c2c1`, the growth in the assay with SK-MEL-2 melanoma was 38.3%; in the assay with EKVX NSCLC, 30.8%; in the assay with SN12C renal it was 35.4%; in the assay on UO-31 renal, 18%; with TK-10 renal, 27.1%; in the assay on ACHN renal, 10.5%. The growth in the assay with CAKI-1 renal is 17.1%; in the assay with A498 renal, -11.8% (active); with CCRF-CEM leukemia, 81.7%; in the assay on MOLT-4 leukemia, 53.7%; in the assay with RPMI-8226 leukemia, 50.3%; in the assay with OVCAR-8 ovarian, 45.2%. For the same molecule, the growth was 54.8% in the assay with OVCAR-5 ovarian; 38.1% in the assay with OVCAR-4 ovarian; 17.4% with SK-OV-3 ovarian; 3.51% (active) with IGROV1 ovarian; 54.9% in the assay on OVCAR-3 ovarian; 52.1% with HS 578T breast. In the assay on NCI/ADR-RES ovarian, the growth was 42.9%.
Turning to `O=c1ccc(N=Nc2ccccc2)ccc1Cl`, the growth was 77.6% in the assay with SK-MEL-2 melanoma; 65.9% with EKVX NSCLC; 60% in the assay with SN12C renal; 77% in the assay on UO-31 renal; 111% in the assay with TK-10 renal; 75.9% with ACHN renal. Moreover, the growth in the assay with CAKI-1 renal is 76.1%; with A498 renal, 191%; in the assay on CCRF-CEM leukemia, 31.3%; in the assay on MOLT-4 leukemia, -1.36% (active); with RPMI-8226 leukemia, 25.1%; with OVCAR-8 ovarian, 38.9%. Besides, the growth in the assay with OVCAR-5 ovarian was 120%; in the assay with OVCAR-4 ovarian, 84.6%; with SK-OV-3 ovarian it was 93.8%; in the assay with IGROV1 ovarian it was 80.7%; in the assay with OVCAR-3 ovarian it was 23.7%; in the assay with HS 578T breast, 92.4%. Besides, the growth in the assay with NCI/ADR-RES ovarian is -4.66% (active).
As for `O=c1[nH][n+](-c2ccc(Br)cc2)no1`, the growth is 55.8% in the assay on SK-MEL-2 melanoma; 60.8% in the assay on EKVX NSCLC; 66.7% with SN12C renal; 22.7% with UO-31 renal; 63.8% in the assay with TK-10 renal; 37.8% in the assay on ACHN renal. The growth with CAKI-1 renal is 18.5%; with A498 renal, 93.8%; with CCRF-CEM leukemia, 55.1%; in the assay on MOLT-4 leukemia it was 41.5%; with RPMI-8226 leukemia, 56.6%; in the assay with OVCAR-8 ovarian, 55.7%. Further, the growth in the assay with OVCAR-5 ovarian is 74.7%; in the assay with OVCAR-4 ovarian it was 57.9%; in the assay with SK-OV-3 ovarian it was 82.3%; in the assay with IGROV1 ovarian, 62.1%; with OVCAR-3 ovarian, 58.8%; in the assay with HS 578T breast it was 97.7%. In addition, in the assay on NCI/ADR-RES ovarian, the growth was 73.9%.
With `Cc1nc2ccccc2c(/C=C/c2ccc(Cl)cc2)c1C(=O)/C=C/c1ccc(C(F)(F)F)cc1`, the growth is -31.9% (active) in the assay on SK-MEL-2 melanoma; -60.1% (active) in the assay on EKVX NSCLC; -70.7% (active) in the assay with SN12C renal; -100% (active) in the assay with UO-31 renal; -82.8% (active) in the assay on TK-10 renal; -100% (active) in the assay on ACHN renal. For the same molecule, the growth is -95.4% (active) with CAKI-1 renal; -89.5% (active) with A498 renal; 8.6% (active) in the assay on CCRF-CEM leukemia; 0.0825% (active) in the assay on MOLT-4 leukemia; -30.7% (active) with RPMI-8226 leukemia; 2.79% (active) with OVCAR-8 ovarian. For the same molecule, the growth in the assay with OVCAR-5 ovarian was -41.6% (active); in the assay on OVCAR-4 ovarian, -91% (active); in the assay with SK-OV-3 ovarian, -79.9% (active); with IGROV1 ovarian, -85.5% (active); with OVCAR-3 ovarian, -85.8% (active); in the assay with HS 578T breast, -17.3% (active). The growth in the assay on NCI/ADR-RES ovarian was -5.17% (active).
For `Cc1ccc(C(=O)NCCNc2nccc(-c3c(-c4cccc(F)c4)nc4sccn34)n2)cc1`, the growth in the assay with SK-MEL-2 melanoma is 70.7%; in the assay with EKVX NSCLC, 38.5%; in the assay with SN12C renal, 47.3%; in the assay with UO-31 renal, 23%; in the assay with TK-10 renal, 75.6%; in the assay with ACHN renal, 29.5%. Besides, the growth in the assay with CAKI-1 renal is 40.1%; in the assay with A498 renal it was 32.8%; in the assay on CCRF-CEM leukemia, 49.4%; in the assay on MOLT-4 leukemia, 56.5%; with RPMI-8226 leukemia, 53.8%; in the assay with OVCAR-8 ovarian it was 55%. Besides, the growth with OVCAR-5 ovarian is 69.2%; in the assay with OVCAR-4 ovarian, 67.8%; in the assay on SK-OV-3 ovarian, 64.3%; in the assay on IGROV1 ovarian it was 23.1%; in the assay with OVCAR-3 ovarian it was 61.6%; in the assay on HS 578T breast, 33%. The growth with NCI/ADR-RES ovarian is 55.6%.
For the molecule `COc1ccc(-c2nn(C(=O)c3cc(OC)c(OC)c(OC)c3)c3cc(N)ccc23)cc1`, the growth in the assay with SK-MEL-2 melanoma was 55.8%; in the assay with EKVX NSCLC, 30.8%; in the assay with SN12C renal, 22.9%; in the assay on UO-31 renal, 23.7%; in the assay with TK-10 renal it was 60.8%; with ACHN renal it was 11.4%. The growth is 46.2% with CAKI-1 renal; -8.28% (active) with A498 renal; 17% in the assay with CCRF-CEM leukemia; 13.7% with MOLT-4 leukemia; 21.7% in the assay on RPMI-8226 leukemia; 15.9% in the assay on OVCAR-8 ovarian. Moreover, the growth in the assay with OVCAR-5 ovarian was 39.2%; with OVCAR-4 ovarian, 58.1%; in the assay on SK-OV-3 ovarian it was 31.5%; in the assay with IGROV1 ovarian, 23.9%; in the assay with OVCAR-3 ovarian, 0.527% (active); in the assay on HS 578T breast it was 35%. Moreover, the growth in the assay on NCI/ADR-RES ovarian is 15.6%.
For `c1cc2nc(-c3cn[nH]c3)c3c(c2cc1-c1cn[nH]c1)C1CCC3C1` (configuration not stated), the growth with SK-MEL-2 melanoma is 92.4%; in the assay on EKVX NSCLC, 46.3%; with SN12C renal, 66%; with UO-31 renal, 40.3%; with TK-10 renal it was 97.4%; in the assay with ACHN renal it was 44.9%. The growth in the assay with CAKI-1 renal is 28.3%; with A498 renal, -6.11% (active); in the assay on CCRF-CEM leukemia, 69%; in the assay on MOLT-4 leukemia, 63%; in the assay on RPMI-8226 leukemia it was 50.6%; with OVCAR-8 ovarian, 59.3%. Moreover, the growth in the assay on OVCAR-5 ovarian was 67.8%; in the assay with OVCAR-4 ovarian it was 83.9%; in the assay with SK-OV-3 ovarian, 60.2%; with IGROV1 ovarian, 48.6%; with OVCAR-3 ovarian it was 75.5%; in the assay with HS 578T breast, 23.2%. Also, the growth in the assay on NCI/ADR-RES ovarian was 64.8%.
